About 14,000 (4.5%) of roughly 310,000 compounds showed an effect of 50% or more. The effect is printed as a negative number. This is one part of a sample in which strong results are shown more often than they occur.
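Further: peak tail current of the secondary pulse compared with the same well before compound.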

The target in this experiment is human ether-à-go-go-related gene (hERG) potassium channel (human, UniProt Q12809). Nature of the experiment: primary screen, population patch clamp on CHO cells stably expressing hERG; higher = less effect of the substance.
Sequence of human ether-à-go-go-related gene (hERG) potassium channel (Q12809 whole entry, looked up): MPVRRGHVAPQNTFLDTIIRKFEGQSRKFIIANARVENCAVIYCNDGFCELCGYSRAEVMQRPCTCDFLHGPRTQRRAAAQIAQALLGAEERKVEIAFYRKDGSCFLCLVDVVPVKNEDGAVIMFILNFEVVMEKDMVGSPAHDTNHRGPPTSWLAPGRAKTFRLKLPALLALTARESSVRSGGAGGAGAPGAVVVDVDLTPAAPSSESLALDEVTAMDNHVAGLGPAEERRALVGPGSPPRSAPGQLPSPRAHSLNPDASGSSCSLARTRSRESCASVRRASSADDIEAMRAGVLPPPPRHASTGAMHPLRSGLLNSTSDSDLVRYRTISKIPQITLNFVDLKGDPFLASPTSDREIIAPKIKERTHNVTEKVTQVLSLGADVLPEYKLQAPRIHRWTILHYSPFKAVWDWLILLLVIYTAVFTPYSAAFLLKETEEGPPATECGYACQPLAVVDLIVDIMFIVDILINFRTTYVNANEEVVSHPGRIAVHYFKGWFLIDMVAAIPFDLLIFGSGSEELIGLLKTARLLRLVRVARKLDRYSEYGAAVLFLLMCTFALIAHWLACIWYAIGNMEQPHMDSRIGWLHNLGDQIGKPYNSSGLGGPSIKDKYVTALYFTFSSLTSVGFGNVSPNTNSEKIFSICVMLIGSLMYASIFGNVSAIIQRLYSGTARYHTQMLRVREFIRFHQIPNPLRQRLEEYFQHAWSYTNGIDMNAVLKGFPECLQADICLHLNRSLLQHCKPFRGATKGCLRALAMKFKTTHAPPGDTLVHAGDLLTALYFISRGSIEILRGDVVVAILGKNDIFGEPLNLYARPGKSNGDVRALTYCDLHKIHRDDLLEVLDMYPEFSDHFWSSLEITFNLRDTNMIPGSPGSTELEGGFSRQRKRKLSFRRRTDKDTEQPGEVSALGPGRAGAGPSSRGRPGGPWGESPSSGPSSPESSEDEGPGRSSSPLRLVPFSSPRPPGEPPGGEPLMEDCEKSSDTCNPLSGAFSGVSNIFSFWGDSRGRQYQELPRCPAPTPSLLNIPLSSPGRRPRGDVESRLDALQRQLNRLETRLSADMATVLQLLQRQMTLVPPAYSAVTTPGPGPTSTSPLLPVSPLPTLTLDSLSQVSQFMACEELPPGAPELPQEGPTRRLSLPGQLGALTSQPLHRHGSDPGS
With `CCOC(=O)N1CCC(N(CCN(C)C)C(=S)Nc2cccc(SC)c2)CC1`, the “hERG current change (%, negative = inhibition) at 10uM” value came to -11.6%.
The result for `COc1ccc(OCC(O)CN2CCC(CN3C(=O)c4cccc5cccc(c45)C3=O)CC2)cc1.Cl` (stereo not shown) reads -59.1%.
On to `CCN(CC)S(=O)(=O)c1ccc(N2CCCC2)c(NC(=O)c2ccc(OC)cc2OC)c1`, for which the “hERG current change (%, negative = inhibition) at 10uM” value is -43%.
For the molecule `COc1ccc(-c2cc(C3CCN(c4ncccc4[N+](=O)[O-])CC3)[nH]n2)cc1`, the “hERG current change (%, negative = inhibition) at 10uM” value was -5.85%.
The result for `C=CCn1c(Sc2nnc(C)s2)nc2c1c(=O)[nH]c(=O)n2C` reads 11.2%.
The result for `COc1ccc(NC(=S)N(CCCN2CCCC2)Cc2cccn2Cc2ccc(Cl)cc2)cc1Cl` reads -6.98%; that for `O=c1oc2c3c4c(cc2c2c1CCC2)OCCN4CCC3`, -0.13%; that for `CCc1cccc(NC(=O)C2CCCN2S(=O)(=O)c2ccc3c(c2)CC(C)N3C(C)=O)c1` (stereo not shown), -71.2%.
The result for `COc1ccccc1C1C2=C(CCCC2=O)N(CC(=O)O)C2=C1C(=O)CCC2` reads 15.9%.
Regarding `COc1ccccc1N1CCN(C2CCC(C)CC2)CC1` (stereo not shown), the “hERG current change (%, negative = inhibition) at 10uM” value was 4.87%.
In the case of `CCOC(=O)c1cc(C#N)c(N2CCCC2)nc1-c1ccccc1`, the “hERG current change (%, negative = inhibition) at 10uM” value came out at -7.5%.
The result for `O=C(N/C(=C/c1ccc2c(c1)OCO2)C(=O)N1CCOCC1)c1cccs1` reads 9.12%; that for `Cc1cccc(NC(=O)c2cc(-c3cc(Cl)ccc3O)n[nH]2)c1`, 18.2%; that for `CCCc1cc(C(=O)Nc2sc3c(c2C(=O)OCC)CCCC3)no1`, 6.07%.
The result for `Cc1ccc(-c2nnc3sc(CCc4ccccc4)nn23)cc1` reads 6.39%; that for `O=C(COC(=O)CC1CCCC1)Nc1cccc(F)c1`, -1.79%.
The result for `O=C(CS(=O)(=O)c1cn(CC(=O)N2CCOCC2)c2ccccc12)Nc1ccccc1` reads 8.09%.
For the molecule `Cc1cc(C(=O)OCC(=O)Nc2cc(C(F)(F)F)ccc2N2CCOCC2)c(C)o1`, the “hERG current change (%, negative = inhibition) at 10uM” value is -0.421%.
The result for `CCN1CCN(c2ccc([N+](=O)[O-])cc2C#N)CC1` reads -68.2%; that for `O=C(CC1C(=O)NCCN1Cc1ccc(-c2ccccc2)cc1)NCCCn1ccnc1` (stereo not shown), 14%; that for `Cc1cc(C)cc(OCc2ccc(C(=O)NN)o2)c1`, 14.2%.
The result for `Cc1ccc(N2CCN(CC(O)COc3ccc([N+](=O)[O-])cc3)CC2)cc1` (stereo not shown) reads -76.4%.
The result for `COc1ccc(C(=O)C2CCCN(Cc3cnc(N4CCOCC4)s3)C2)c(OC)c1` (stereo not shown) reads -46.9%.
Take `CC(C)(C)N1CC(c2nc3ccccc3n2CCOc2ccccc2)CC1=O` (stereo not shown): the “hERG current change (%, negative = inhibition) at 10uM” value is listed as -26.1%.
Consider `Cc1cc(OCCN2CCOCC2)ccc1[N+](=O)[O-].O=C(O)C(=O)O`, for which the “hERG current change (%, negative = inhibition) at 10uM” value was 5.11%.
The result for `Cc1ccc(F)cc1NC(=O)N1CCN(c2ccnc3cc(Cl)ccc23)CC1` reads -67%.
The result for `Cn1c(CC(=O)NNC(=O)c2ccc(F)cc2F)nc2ccccc21` reads -7.56%.
For the molecule `COc1ccc(-n2nc(C(=O)NCC(=O)NCCN(C)C)c3ccccc3c2=O)cc1`, the “hERG current change (%, negative = inhibition) at 10uM” value turned out to be 10.7%.
The result for `COc1nnc(-c2ccc(N3CCOCC3)c(NC(=O)c3ccc(C)cc3)c2)c2ccccc12` reads -68.9%; that for `Cc1ccc(C(=O)Nc2ccc(C)c(S(=O)(=O)N3CCOCC3)c2)c(C)c1`, -51%.
The result for `COc1ccc(CCC(=O)c2ccc(OC)cc2)cc1` reads -1.41%; that for `COc1ccc(C(=O)NNC(=O)CN2CCC(n3nnc4cc(F)ccc43)CC2)cc1`, -18.4%; that for `COc1ccc(N/C(N)=N/c2nc(C)cc(C)n2)c(OC)c1`, -26.4%.
The result for `CCn1c(SCC(=O)Nc2ccc(C)cc2)nnc1-c1ccccn1` reads -59.1%.
For `Brc1ccccc1-c1nnc(COc2ncnc3c2cnn3-c2ccccc2)o1`, the “hERG current change (%, negative = inhibition) at 10uM” value is recorded as 7.27%.
For `COc1ccccc1C(=O)Nc1ccnn1C1CCN(Cc2cnn(C)c2C)CC1`, the “hERG current change (%, negative = inhibition) at 10uM” value is -63.7%.
The result for `COC(=O)c1[nH]c2ccc(Cl)cc2c1NC(=O)CN1CCC(C(N)=O)CC1` reads -2.26%; that for `Cc1ccc(-c2cnco2)cc1`, 11.9%; that for `O=C(COC(=O)CNC(=O)c1ccco1)Nc1ccccc1OC(F)F`, 11.6%.
The result for `CCC(CC)C(=O)NC12CC3CC(CC(C3)C1)C2` reads 5.15%; that for `COC(=O)CCCC(=O)NC1CCCN(C2Cc3ccccc3C2)C1` (stereo not shown), -10.6%; that for `Cc1ccc2nc(CSc3nnc4ccccn34)cc(=O)n2c1`, 13.2%.
The result for `Cc1cccc(Nc2nc3c(c(=O)n(C)c(=O)n3C)n2CC(O)CO)c1` (stereo not shown) reads -0.943%.
